Among the data in PubChem BioAssay (EPA / NIEHS) are outcome and AC50 values, retold here.

Records with an inconclusive call do not appear. Calls of active or inactive are those of the source. The calls were made as follows: active = hit-call score of the fitted dose curve at least 0.9, where 1 is the maximum; inconclusive = response in the unintended direction; inactive = score below 0.9.

A short description of experiment [1]: ACEA_AR_agonist_AUC_viability: ACEA Biosciences xCELLigence Real-Time Cell Analysis on Androgen Receptor Agonism for Viability (AID 2283775).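 As to AC50: viability read 80 hours after compound addition.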 In outline:
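22Rv1 cells; impedance growth kinetics; 8-pt 1:4 dilutions from 100 uM top final, ≤0.5% DMSO; n = 2; 80 h read; AUC viability, loss-of-signal vs DMSO.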

The nature of experiment [2]: ACEA_AR_antagonist_AUC_viability: ACEA Biosciences xCELLigence Real-Time Cell Analysis on Androgen Receptor Antagonism for Viability (AID 2283776).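 Also: area under impedance growth curve at 80 h after dosing as viability; hits lower the growth signal relative to DMSO meaning cytotoxicity.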 In outline: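 22Rv1 human prostate cancer cells were seeded on electrode plates, monitored overnight, then exposed to eight 1:4 dilutions from 100 uM final. Impedance-based growth kinetics at 80 h gave an AUC viability endpoint normalized to DMSO.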

Experiment [3] is described as follows: ACEA_ER_AUC_viability: ACEA Biosciences xCELLigence Real-Time Cell Analysis on Estrogen Receptor Agonism for Viability (AID 2283782).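 Also: hit means loss of impedance signal meaning reduced cell growth or viability.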 In outline:
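Read-out: real-time electrical impedance (RT-CES) area under curve, loss of signal taken as reduced viability, normalized to DMSO baseline. T-47D cells, charcoal-stripped serum medium, compounds up to 100 uM final, continuous exposure, 80 h.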

Experiment [4] concerns the target AR (gene 367) (UniProt P10275). Kind of experiment: ACEA_AR_agonist_80hr: ACEA Biosciences xCELLigence Real-Time Cell Analysis on Androgen Receptor Agonism for Proliferation (AID 2283783).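 Also: hits increase impedance growth signal above DMSO baseline.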 In outline:
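Impedance (RT-CES) growth signal at 80 h post-dose; 22Rv1 cells, 8-pt 1:4 series, top 100 uM final, DMSO ≤0.5%; duplicate plates; gain-of-signal fit relative to DMSO baseline.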

Experiment [5] concerns the target AR (gene 367) (UniProt P10275). In words: ACEA_AR_antagonist_80hr: ACEA Biosciences xCELLigence Real-Time Cell Analysis on Androgen Receptor Antagonism for Proliferation (AID 2283787).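 Also: hits lower the impedance growth signal relative to DMSO.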 The method in brief:
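Measures real-time proliferation of 22Rv1 prostate cancer cells by electrode impedance at 80 hours after dosing. Test articles ran at eight concentrations (1:4 steps, top 100 uM final) in biological duplicate.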

Chain of AR (gene 367) (P10275 whole entry, looked up): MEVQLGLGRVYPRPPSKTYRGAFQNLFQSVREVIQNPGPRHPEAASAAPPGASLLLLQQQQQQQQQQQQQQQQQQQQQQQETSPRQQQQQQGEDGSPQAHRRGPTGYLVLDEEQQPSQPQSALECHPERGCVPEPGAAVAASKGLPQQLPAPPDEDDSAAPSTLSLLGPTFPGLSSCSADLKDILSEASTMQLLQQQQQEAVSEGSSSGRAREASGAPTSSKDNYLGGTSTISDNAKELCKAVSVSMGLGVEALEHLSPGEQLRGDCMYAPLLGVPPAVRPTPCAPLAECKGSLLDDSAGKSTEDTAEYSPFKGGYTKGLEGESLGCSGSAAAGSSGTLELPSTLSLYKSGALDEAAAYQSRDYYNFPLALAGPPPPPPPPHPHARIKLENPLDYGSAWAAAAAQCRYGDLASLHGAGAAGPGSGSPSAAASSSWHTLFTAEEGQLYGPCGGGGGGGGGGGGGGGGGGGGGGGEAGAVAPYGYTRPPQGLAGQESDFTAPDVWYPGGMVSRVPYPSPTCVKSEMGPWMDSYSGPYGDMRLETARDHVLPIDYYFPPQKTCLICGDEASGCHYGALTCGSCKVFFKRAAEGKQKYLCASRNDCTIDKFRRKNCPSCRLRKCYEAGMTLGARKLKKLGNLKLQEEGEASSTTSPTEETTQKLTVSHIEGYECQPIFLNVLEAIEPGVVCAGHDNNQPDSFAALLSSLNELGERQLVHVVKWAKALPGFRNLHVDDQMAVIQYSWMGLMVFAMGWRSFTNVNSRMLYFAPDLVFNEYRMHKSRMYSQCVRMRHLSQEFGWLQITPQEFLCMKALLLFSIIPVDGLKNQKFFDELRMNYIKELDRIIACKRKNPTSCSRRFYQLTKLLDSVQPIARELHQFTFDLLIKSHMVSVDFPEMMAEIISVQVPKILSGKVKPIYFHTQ

Consider `CCCCCCCC/C=C\CCCCCCCC(=O)OCC`, for which the outcome in experiment [1], in experiment [2] and in experiment [3] was inactive.
`C=Cc1ccc(C)cc1`: the compound was classed as inactive in experiment [1] and in experiment [3].
On to `O=C(CC(=O)c1ccccc1)c1ccccc1`, for which, in experiment [2], the outcome was inactive.
In the case of `COC(=O)c1ccc(C)cc1C1=NC(C)(C(C)C)C(=O)N1` (centres undefined) (tested in a mixture with another compound), the call in experiment [2] and in experiment [3] was inactive.
As for `CC(=O)O[C@H]1C[C@@H]2CC[C@@]1(C)C2(C)C`, the compound was classed as inactive (in experiment [2]; in experiment [3]; in the experiment with AR (gene 367) [4]; with AR (gene 367) [5]).
In the case of `CC(=O)O[C@@H]1C[C@@H]2CC[C@@]1(C)C2(C)C`, the compound was classed as inactive in experiment [3].
For `CCCC(=O)OC(C)(C)Cc1ccccc1`, the result in experiment [1], in experiment [2] and in experiment [3] was inactive.
On to `CCCCCCCCCCCCCC(=O)OCC(O)CO` (centres undefined), for which the call (in experiment [1]; in experiment [2]; with AR (gene 367) [5]) was inactive. The concentration at half-maximal activity (AC50) in experiment [3] was 81.6 µM (active).
Turning to `O=CCc1ccccc1`, the compound was called inactive in experiment [1]. In experiment [3], the AC50 was 78.6 µM (active).
Regarding `Cc1ccc(S(N)(=O)=O)cc1`, the call in experiment [2] was inactive.
Take `CC(=O)O[C@@H]1CC2CCC1(C)C2(C)C` (some centres undefined): the compound was called inactive (in experiment [1]; in experiment [2]; in experiment [3]; in the experiment with AR (gene 367) [5]).
For the compound `COCCOCCOCCO`, the outcome in experiment [1] and in experiment [3] was inactive.
With `O=C1NC2NC(=O)NC2N1` (centres undefined), the outcome in experiment [1], in experiment [2] and in experiment [3] was inactive.
On to `CC(C)c1ccccc1O`, for which the compound was called inactive in experiment [2] and in experiment [3].
Consider `CC1CCC(C(C)C)C(O)C1` (centres undefined), for which the compound was called inactive (in experiment [1]; in experiment [2]; in experiment [3]; in the experiment with AR (gene 367) [4]; with AR (gene 367) [5]).
In the case of `C[C@H]1O[C@@H](O[C@H]2[C@@H](O)C[C@H](O[C@H]3[C@@H](O)C[C@H](O[C@H]4CC[C@@]5(C)[C@H](CC[C@@H]6[C@@H]5C[C@@H](O)[C@]5(C)[C@@H](C7=CC(=O)OC7)CC[C@]65O)C4)O[C@@H]3C)O[C@@H]2C)C[C@H](O)[C@@H]1O`, the AC50 was 0.00928 µM (active) in experiment [1], 0.0148 µM (active) in experiment [2], 0.0803 µM (active) in experiment [3] and 0.00928 µM (active) in the experiment with AR (gene 367) [5]. Also, in the experiment with AR (gene 367) [4], the compound was called inactive.
Consider `Cc1ncc[nH]1`, for which the compound was classed as inactive in experiment [3].
`CCCCCCCCCCCCN1CCCCCC1=O`: the compound was classed as inactive in experiment [1]. In experiment [3], the half-maximal activity concentration (AC50) is 31.3 µM (active).
Regarding `ON=C1CCCCC1`, the call in experiment [2] and in experiment [3] was inactive.
Consider `Nc1ccc(NCCO)c([N+](=O)[O-])c1`, for which, in experiment [3], the outcome was inactive.
As to `CCCCCCCCCCCCCCN(CCO)CCO`, the AC50 in experiment [1] is 23.7 µM (active); in experiment [2], 28.4 µM (active); in experiment [3], 7.2 µM (active).
For the compound `C=C1C[C@]23C[C@@]1(O)CC[C@H]2[C@@]12C=C[C@H](O)[C@@](C)(C(=O)O1)[C@H]2[C@@H]3C(=O)O`, the call in experiment [2] and in experiment [3] was inactive.
Take `CCCCCCCCCCCC(=O)OCC(O)CO` (centres undefined): in experiment [2], the outcome was inactive. Besides, the AC50 in experiment [3] was 50 µM (active).
For `O=P(O)(O)O`, the compound was called inactive in experiment [1] and in experiment [3]. For the same compound, the AC50 in experiment [2] was 8.69 µM (active).
As to `CCCCC(CC)COC(C)=O` (centres undefined), in experiment [2], the outcome was inactive.
Consider `CCCCOC(=O)CCCCCCCC(=O)OCCCC`, for which the outcome in experiment [1], in experiment [2] and in experiment [3] was inactive.
As for `CC(C=O)Cc1ccc(C(C)(C)C)cc1` (centres undefined), the call (in experiment [1]; in experiment [2]; in the experiment with AR (gene 367) [5]) was inactive.
Regarding `CS(C)=O`, the compound was classed as inactive in experiment [1], in experiment [2] and in experiment [3].
In the case of `C=C(C)C1CC=C(C)C(=O)C1` (centres undefined), the half-maximal activity concentration (AC50) in experiment [3] is 68.2 µM (active).
`COc1cccc(OC)c1O`: in experiment [3], the call was inactive.
Consider `COS(=O)(=O)O`, for which the call in experiment [1], in experiment [2] and in experiment [3] was inactive.
With `CCCCC1CCC(O)CC1` (centres undefined), the compound was called inactive (in experiment [1]; in experiment [2]; in experiment [3]; in the experiment with AR (gene 367) [5]).
Turning to `O=C(c1ccccc1)C(O)c1ccccc1` (centres undefined), the call in experiment [2] and in experiment [3] was inactive.
Consider `CCCCCCC(=O)c1ccccc1`, for which the compound was called inactive in experiment [1] and in experiment [3].
Turning to `CCCCCCCCSCCO`, the compound was called inactive (in experiment [1]; in experiment [2]; in the experiment with AR (gene 367) [4]; in the experiment with AR (gene 367) [5]). Also, the half-maximal activity concentration (AC50) in experiment [3] is 70.5 µM (active).
Turning to `CCOC(=O)CC(C)O` (centres undefined), the outcome in experiment [3] was inactive.
Turning to `COC(=O)c1cccnc1`, the compound was classed as inactive in experiment [3].
As for `COCCOC(=O)c1ccccc1C(=O)OCCOC`, the compound was classed as inactive in experiment [3].
In the case of `CC(C)=CCCC(C)CCOC=O` (centres undefined), in experiment [3], the AC50 was 50 µM (active).
In the case of `COC(C)(C)CCCC(C)CC=O` (centres undefined), the concentration at half-maximal activity (AC50) in experiment [3] was 50 µM (active).
As to `CC=CC=CCOC(=O)C(C)C`, the concentration at half-maximal activity (AC50) in experiment [3] was 76.8 µM (active).
With `COC(=O)c1ccc(OC)cc1`, the call in experiment [3] was inactive.
`CC(C)CC(C)CC(O)CC(C)C` (centres undefined): in experiment [3], the outcome was inactive.
As for `CCCCCCCCCCCCCCCC(=O)OC/C=C(C)/C=C/C=C(C)/C=C/C1=C(C)CCCC1(C)C`, the AC50 in experiment [3] is 40 µM (active).
Still for that read-out and setting: as for `O=C1CCCC=CCCCCCCCCCC1`, the figure is 84.1 µM (active).
`CN1CCOCC1`: the compound was classed as inactive in experiment [3].
